Results from PubChem BioAssay.
A number with no mark means an inactive call. Activity calls are given as the source filed them. Cut-off read from the data, not from the text of the source, unless noted: active = inhibition above about 28%; inactive = the rest.

Experiments:
[1] = StAR promoter reporter inhibitors, counter-screen for LRH-1 inverse agonist project, cell-based, luminescence, high throughput (AID 651611); settings: StAR promoter luciferase reporter counterscreen, at 3.6 µM, active compounds read high
[2] = molecular target: Nuclear receptor subfamily 5 group A member 2 (Homo sapiens) (UniProt O00482); assay: NR5A2 activity suppression in reporter cells – cell-based, luminescence, confirmation (AID 651613; in the data active = inhibition above about 42%;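 note: HEK293T cells co-transfected with LRH-1 and StAR promoter luciferase reporter; 0% = vehicle wells and 100% = parental cells lacking receptor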); settings: cell-based LRH-1 luciferase reporter, inverse agonism; at 3.6 µM; active compounds read high
Sequence of Nuclear receptor subfamily 5 group A member 2 (Homo sapiens) (O00482 whole entry, looked up): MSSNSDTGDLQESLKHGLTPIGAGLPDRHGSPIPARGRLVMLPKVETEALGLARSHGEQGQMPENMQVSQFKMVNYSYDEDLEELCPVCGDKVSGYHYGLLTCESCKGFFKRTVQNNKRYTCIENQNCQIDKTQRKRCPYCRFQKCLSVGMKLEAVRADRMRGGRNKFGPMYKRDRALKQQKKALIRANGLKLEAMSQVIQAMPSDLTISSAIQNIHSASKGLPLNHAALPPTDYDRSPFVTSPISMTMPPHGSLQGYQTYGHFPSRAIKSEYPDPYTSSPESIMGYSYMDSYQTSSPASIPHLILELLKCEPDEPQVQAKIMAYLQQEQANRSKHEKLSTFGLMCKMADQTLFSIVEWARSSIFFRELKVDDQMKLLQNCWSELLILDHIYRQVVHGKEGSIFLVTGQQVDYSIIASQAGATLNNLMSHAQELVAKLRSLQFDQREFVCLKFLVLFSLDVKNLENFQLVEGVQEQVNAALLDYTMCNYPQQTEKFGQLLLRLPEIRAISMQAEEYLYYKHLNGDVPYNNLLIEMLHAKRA

[3] = molecular target: Steroidogenic factor 1 (Homo sapiens) (UniProt Q13285); assay: inverse agonism at SF1 nuclear receptor – cell-based, luminescence, high throughput, counter-screen for LRH-1 inverse agonist project (AID 651614; in the data active = inhibition above about 44%;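 note: cells cotransfected with StAR promoter reporter and SF1 expression vector; 0% = vehicle on cells with receptor and 100% = vehicle on cells lacking receptor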); settings: cell-based SF1 luciferase reporter, at 3.6 µM, active compounds read high
Sequence of Steroidogenic factor 1 (Homo sapiens) (Q13285 whole entry, looked up, the tested form may be a part): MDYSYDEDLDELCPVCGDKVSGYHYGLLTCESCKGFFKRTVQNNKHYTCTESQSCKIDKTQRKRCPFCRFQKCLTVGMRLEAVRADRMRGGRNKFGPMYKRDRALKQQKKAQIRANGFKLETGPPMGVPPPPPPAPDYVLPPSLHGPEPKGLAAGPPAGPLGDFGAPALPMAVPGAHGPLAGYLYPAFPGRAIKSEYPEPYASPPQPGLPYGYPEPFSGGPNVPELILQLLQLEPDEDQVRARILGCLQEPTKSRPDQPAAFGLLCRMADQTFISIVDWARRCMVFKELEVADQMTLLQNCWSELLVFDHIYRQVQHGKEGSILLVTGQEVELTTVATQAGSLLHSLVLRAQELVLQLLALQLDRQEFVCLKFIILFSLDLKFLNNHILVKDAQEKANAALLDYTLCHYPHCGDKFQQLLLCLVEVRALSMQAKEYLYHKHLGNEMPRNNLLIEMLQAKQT

[4] = compounds suppressing VP16-driven luciferase signal – cell-based, luminescence, high throughput, counter-screen for LRH-1 inverse agonist project (AID 651615; in the data active = inhibition above about 33%); settings: Gal4-VP16 luciferase reporter cells, at 3.6 µM, active compounds read high

For CS(=O)(=O)N1CCN(c2ccccc2NC(=O)c2ccc([N+](=O)[O-])o2)CC1, which inhibition [1] is on record?
Its inhibition is 11.6%.

And the inhibition [2]?
The inhibition was 57.4% (active).

What about the inhibition [3] of the same compound?
The inhibition was 55.3% (active).

And the inhibition [4]?
Its inhibition is -20.1%.

Which results are given for O=C(Nc1ccc(F)cc1)C(c1cc2ccccc2o1)N1CCN(c2cccc(C(F)(F)F)n2)CC1 (stereo unspecified)?
inhibition [1]: 11%; inhibition [2]: 24.9%; inhibition [3]: 35.4%; inhibition [4]: 16.1%

Which inhibition [1] does the source give for Cc1cc(OCC(=O)Nc2ccc(OCc3ccccc3)cc2)nc(C(C)C)n1 here?
Its inhibition is -0.66%.

What about the inhibition [2] of the same compound?
The inhibition was 48% (active).

What about the inhibition [3] of the same compound?
The inhibition was 32.4%.

What about the inhibition [4] of the same compound?
Its inhibition is 15.2%.

For CCOc1ccc(CCNC(=O)COC(=O)c2cccc(S(=O)(=O)N3CCCC3)c2)cc1OCC, which inhibition [1] is on record?
Its inhibition is -4.16%.

What about the inhibition [2] of the same compound?
Its inhibition is 58.6% (active).

And the inhibition [3]?
Its inhibition is 54.1% (active).

What about the inhibition [4] of the same compound?
The inhibition was 9.86%.

Which results are given for Cc1ccc(-n2nc(C)c(NC(=O)CCl)c2C)cc1C?
inhibition [1]: 57.9% (active); inhibition [2]: 66.8% (active); inhibition [3]: 66.8% (active); inhibition [4]: -60.3%

For COC(=O)c1c(NC(=O)c2cccc(N3C(=O)CCC3=O)c2)sc2c1CCN(C(C)=O)C2, which inhibition [1] is on record?
Its inhibition is 19.6%.

And the inhibition [2]?
The inhibition was 65.5% (active).

And the inhibition [3]?
The inhibition was 49.8% (active).

What about the inhibition [4] of the same compound?
Its inhibition is -30.4%.

With COc1ccc(OC)c(NC(=S)NCc2cccnc2)c1 as the compound, how does the inhibition [1] read?
The inhibition was 1.82%.

What about the inhibition [2] of the same compound?
Its inhibition is 35.9%.

And the inhibition [3]?
Its inhibition is 33.3%.

And the inhibition [4]?
Its inhibition is 0.37%.

For CC(=O)N1CCc2c(sc(NC(=O)Cc3ccc(F)cc3)c2C#N)C1, which inhibition [1] is on record?
The inhibition was 21.4%.

What about the inhibition [2] of the same compound?
The inhibition was 65.3% (active).

And the inhibition [3]?
Its inhibition is 57.6% (active).

And the inhibition [4]?
The inhibition was -35.5%.

With CCOc1cc(/C=C2\C(=N)N3N=C(C)SC3=NC2=O)ccc1OCCOc1cccc(OC)c1 as the compound, how does the inhibition [1] read?
The inhibition was 10%.

And the inhibition [2]?
Its inhibition is 39.7%.

What about the inhibition [3] of the same compound?
Its inhibition is 40.2%.

What about the inhibition [4] of the same compound?
Its inhibition is 6.87%.

For Cc1c(C(=O)NC(C)c2ccncc2)oc2ccccc12 (stereo unspecified), which inhibition [1] is on record?
Its inhibition is -19.6%.

What about the inhibition [2] of the same compound?
The inhibition was 44.2% (active).

What about the inhibition [3] of the same compound?
The inhibition was 42.9% (active).

What about the inhibition [4] of the same compound?
The inhibition was -7.87%.

For COc1ccccc1NC(=O)CN1CCN(CC(=O)Nc2ccc3c(c2)OCCO3)CC1, which inhibition [1] is on record?
The inhibition was 6.64%.

And the inhibition [2]?
The inhibition was 56.8% (active).

And the inhibition [3]?
The inhibition was 49.5% (active).

And the inhibition [4]?
The inhibition was -7.19%.

For Cn1cnnc1SCC(=O)Nc1ccc(N2CCOCC2)cc1, which inhibition [1] is on record?
The inhibition was 7.69%.

What about the inhibition [2] of the same compound?
Its inhibition is 59.5% (active).

And the inhibition [3]?
The inhibition was 34.5%.

What about the inhibition [4] of the same compound?
The inhibition was -9.61%.

Which inhibition [1] does the source give for Cc1ccc(S(=O)(=O)NCc2ccncc2)cc1 here?
The inhibition was 5.31%.

And the inhibition [2]?
Its inhibition is 54.7% (active).

What about the inhibition [3] of the same compound?
The inhibition was 43% (active).

And the inhibition [4]?
The inhibition was 48.7% (active).

With CCOc1ccc(S(=O)(=O)Nc2nc3ccccc3nc2N2CCN(C)CC2)cc1 as the compound, how does the inhibition [1] read?
Its inhibition is -10.8%.

And the inhibition [2]?
Its inhibition is 27.2%.

What about the inhibition [3] of the same compound?
Its inhibition is 24.1%.

And the inhibition [4]?
Its inhibition is -4.2%.

With CCOC(=O)c1ccc(NC(=O)CSc2nnc(COc3ccccc3OC)n2C)cc1 as the compound, how does the inhibition [1] read?
The inhibition was -2.53%.

And the inhibition [2]?
The inhibition was 40.4%.

And the inhibition [3]?
Its inhibition is 35.7%.

What about the inhibition [4] of the same compound?
The inhibition was -6.59%.

For S=C1Cc2ccccc2N1, which inhibition [1] is on record?
The inhibition was 56% (active).

What about the inhibition [2] of the same compound?
The inhibition was 85.9% (active).

What about the inhibition [3] of the same compound?
Its inhibition is 79.5% (active).

And the inhibition [4]?
The inhibition was 53.3% (active).

For Cc1cc(C)nc(N/N=C/c2ccc([N+](=O)[O-])o2)n1, which inhibition [1] is on record?
Its inhibition is 8.46%.

And the inhibition [2]?
The inhibition was 57.7% (active).

And the inhibition [3]?
The inhibition was 42.5%.

And the inhibition [4]?
The inhibition was -4.48%.

What does the source list for COc1cc(CCNc2ccc3nnc(-c4ccccc4)n3n2)cc(OC)c1OC?
inhibition [1]: 50.7% (active); inhibition [2]: 37.5%; inhibition [3]: 28.6%; inhibition [4]: -65.1%

With CC(=O)N[C@@H](Cc1c[nH]c2ccccc12)C(=O)OCC(=O)Nc1ccc2c(c1)OCO2 as the compound, how does the inhibition [1] read?
The inhibition was -1.82%.

And the inhibition [2]?
The inhibition was 53.1% (active).

And the inhibition [3]?
The inhibition was 56.8% (active).

And the inhibition [4]?
The inhibition was -4.65%.

With CC(NC(=O)CCl)c1ccc(Cl)c(Cl)c1 (stereo unspecified) as the compound, how does the inhibition [1] read?
Its inhibition is 32.8% (active).

What about the inhibition [2] of the same compound?
The inhibition was 69.4% (active).

And the inhibition [3]?
Its inhibition is 67.3% (active).

And the inhibition [4]?
Its inhibition is -15.3%.

Which inhibition [1] does the source give for CC(=O)Nc1cccc(-c2cc(NC=O)c3ncc(-c4cccc(C(C)=O)c4)n3c2)c1 here?
Its inhibition is 29.1% (active).

What about the inhibition [2] of the same compound?
The inhibition was 57.6% (active).

What about the inhibition [3] of the same compound?
The inhibition was 53.2% (active).

And the inhibition [4]?
The inhibition was -34.5%.

Which inhibition [1] does the source give for Cc1ccccc1Nc1nc(-c2cccnc2)nc2ccccc12 here?
Its inhibition is 2.04%.

And the inhibition [2]?
Its inhibition is 41.5% (active).

And the inhibition [3]?
The inhibition was 33.2%.

What about the inhibition [4] of the same compound?
Its inhibition is -10.5%.

With CC(=O)Nc1cc(-c2cccc(F)c2)cn2c(-c3ccc(S(C)(=O)=O)cc3)cnc12 as the compound, how does the inhibition [1] read?
The inhibition was 8.88%.

And the inhibition [2]?
The inhibition was 50.2% (active).

What about the inhibition [3] of the same compound?
The inhibition was 54.6% (active).

What about the inhibition [4] of the same compound?
Its inhibition is -14.3%.

Which inhibition [1] does the source give for Cc1cnc(NC(=O)CCCc2nc3ccccc3s2)s1 here?
The inhibition was 45.5% (active).

And the inhibition [2]?
Its inhibition is 73.1% (active).

And the inhibition [3]?
The inhibition was 42.5%.

And the inhibition [4]?
Its inhibition is 29.4%.
